Reference: ChEMBL document CHEMBL1857833, “Screening and optimization of specific chemical series against human African Trypanosomiasis (HAT)”
Several values for one entry are separate records, joined by “and”; a condition that tells them apart may be missing. Equal values may be shown once. Out of some 4,400 compounds screened, about 390 (8.9%) showed an effect of 50% or more. This is one part of a sample in which strong results are shown more often than they occur.

system: Trypanosoma brucei; experiment: DNDI: Inhibition of Human African Trypanosomiasis, SBRI 427, in vitro at 2 ug.mL-1; type: functional

SMILES	% inhibition
O/N=C(\NC1CCCC1)c1ccnc(Oc2ccc(Cl)cc2)c1	93%
C=CCN1CCN(/C(=N\O)c2ccc(C)nc2Oc2ccc(C)cc2C)CC1	14%
COc1cccc(Oc2ccc(/C(=N/O)NC3CC(C)CC(C)(C)C3)cn2)c1 (centres undefined)	7%
COc1ccc(N(C)Cc2coc(-c3ccc(C(F)(F)F)cc3)n2)cc1	2%
CC1CC(C)CN(/C(=N\O)c2ccnc(Oc3cccc(F)c3)c2)C1 (centres undefined)	-1%
CC(c1ccccc1)N(C)Cc1coc(-c2ccc(C(F)(F)F)cc2)n1 (centres undefined)	7% and -11%
COc1ccc(-c2nc(CN(C)Cc3cccc4ccccc34)co2)cc1	-11%
C=CCc1ccc(Oc2nc(C)ccc2/C(=N/O)NCc2ccc(OC)cc2)c(OC)c1	22%
CCc1ccc(Oc2ccc(/C(=N/O)N3CCOCC3)cn2)cc1	3%
COc1cccc(CN/C(=N\O)c2cccnc2OC2CCC2)c1	-1%
Cc1ccc(-c2nc(CN(C)C(C)(C)C)co2)cc1	22%
CCOc1ccc(-c2nc(CNCC(C)(C)CN(C)C)co2)cc1	39%
Cc1ccc(/C(=N/O)NCc2ccco2)c(Oc2cc(Cl)ccc2Cl)n1	62%
O/N=C(\NC1CCC1)c1ccc(Oc2c(F)c(F)cc(F)c2F)nc1	100%
Clc1ccc(-c2nc(CNCCCN3CCOCC3)co2)c(Cl)c1	23%
Fc1cccc(-c2nc(CNc3cc[nH]n3)co2)c1	45%
O/N=C(\NC1CCCCC1)c1ccc(Oc2ccc3ccccc3c2)nc1	77%
Cc1cc(C)cc(Oc2nc(C)ccc2/C(=N/O)NCCN2CCOCC2)c1	15%
CSc1ccc(Oc2nc(C)ccc2/C(=N/O)N2CCCc3ccccc32)cc1C	10%
Cc1ccc(Oc2nc(C)ccc2/C(=N/O)NCc2cc(F)cc(F)c2)c(C)c1	6%
CCOc1ccc(Oc2cc(/C(=N/O)NC3CCC(C)CC3)ccn2)cc1 (centres undefined)	25%
CC(C)c1nccn1Cc1coc(-c2ccc(Cl)cc2Cl)n1	-20%
CCC(C)(C)N/C(=N\O)c1ccc(Oc2cccc3ccccc23)nc1	95%
O/N=C(\NCC1CCCO1)c1ccc(Oc2cc(Cl)ccc2Cl)nc1 (centres undefined)	34%
Cc1cc(N/C(=N\O)c2ccc(C)nc2Oc2ccc3oc4ccccc4c3c2)on1	20%
COc1cccc(Oc2ccc(/C(=N/O)NC3CCCCC3)cn2)c1	98%
Cc1ccc(Oc2ncccc2/C(=N/O)N2CC(C)CC(C)C2)c2c1CCC2 (centres undefined)	6%
Cc1ccccc1-c1nc(CN2CCN(c3cccc(C(F)(F)F)c3)CC2)co1	14%
Cc1cc(C)n(/C(=N\O)c2ccnc(Oc3cc(Cl)ccc3Cl)c2)n1	16%
